Assay results: ChEMBL document CHEMBL1201862, “PubChem BioAssay data set” (2004)
In all, about 42,000 sequences went through this assay and about 2,900 (6.9%) were called active. Cut-off read from the data, not from the text of the source: active = GI50 up to about 1.1 µM and inactive = higher. The entries come from a sample that favours actives as a whole. Measured potencies and affinities stand elsewhere.

Test system: T47D

| Substance | GI50 [µM] |
| --- | --- |
| [Bis(aminomethyl)tetramethylenesilane]dichloropaltinum(II), CHEMBL2146205 | 5 |
| [Bis(aminomethyl)pentamethylenesilane]dichloropaltinum(II), CHEMBL2146202 | 1.34 |
| [Bis(aminomethyl)pentamethylenesilane]tetrachloropaltinum(IV), CHEMBL2146204 | 2.18 |
| [Bis(aminomethyl)tetramethylenesilane]tetrachloropaltinum(IV), CHEMBL2146189 | 0.184 |
| [Bis(aminomethyl)dimethylsilane]tetrachloroplatinum(IV), CHEMBL2146190 | 14.6 |
| CISPLATIN, CHEMBL11359 | 14 |
